# Laboratory results published in PubChem BioAssay (Tox21).
# Several values for one entry are separate records, joined by “and”; a condition that tells them apart may be missing. Equal entries are not always repeated. Records with an inconclusive call do not appear. Where a call stands in place of a potency, no number is given. Where a structure was tested more than once in an assay, its records may differ in their call. Activity calls are given as the source filed them. Unless noted, calls come from the whole dose curve; as a rule, active = well fitted curve in the direction sought with a large enough effect in the repeat runs; inconclusive = weak or mixed curves; inactive = no such curve, though single readings can be large; an effect the other way counts as inactive or inconclusive.
# Experiments:
# [1] = A CellTox Green Cytotoxicity Assay to monitor cytotoxicity in HepG2 cells - 8 hour (AID 1224890); note: nearly all actives have a fitted effect of over 45% in size; note: potency is the fitted concentration of half-maximal effect
# Method in brief: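 Cytotoxicity was tracked as dead-cell DNA fluorescence in HepG2 cells treated with test compounds at 37 C; each time-point value comes from one kinetic series spanning 0, 8, 16, 24, 32 and 40 h.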
# [2] = qHTS assay to identify small molecule antagonists of the estrogen receptor alpha (ER-alpha) signaling pathway using the BG1 cell line in the presence of 0.1 nM 17-beta-estradiol - cell viability counter screen (AID 1259241); note: nearly all actives have a fitted effect of over 40% in size; note: potency is the fitted concentration of half-maximal effect
# Method in brief: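 Cells were plated and left 24 hr, compounds in DMSO were pinned in, 17beta-estradiol was added to 0.1 nM final, and after 22 hr CellTiter-Fluor reagent was added for 30 min before fluorescence was read.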
# [3] = qHTS assay to identify small molecule antagonists of the androgen receptor (AR) signaling pathway using the MDA cell line in the presence of 0.5 nM R1881 - cell viability counter screen (AID 1259242); note: nearly all actives have a fitted effect of over 45% in size; note: potency is the fitted concentration of half-maximal effect
# Method in brief: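 Cells seeded at 3,000/well and allowed 5 hr at 37C, 0% CO2 before compound transfer and R1881 (0.5 nM final) addition; 16 hr later, live-cell protease fluorescence indicated cytotoxicity.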
# [4] = target: Estrogen receptor (Homo sapiens) (UniProt P03372); test: qHTS assay to identify small molecule antagonists of the estrogen receptor alpha (ER-alpha) signaling pathway using the BG1 cell line in the presence of 0.1 nM 17-beta-estradiol (AID 1259244); note: nearly all actives have a fitted effect of over 50% in size; note: potency is the fitted concentration of half-maximal effect
# Chain of Estrogen receptor (Homo sapiens) (P03372 whole entry, looked up): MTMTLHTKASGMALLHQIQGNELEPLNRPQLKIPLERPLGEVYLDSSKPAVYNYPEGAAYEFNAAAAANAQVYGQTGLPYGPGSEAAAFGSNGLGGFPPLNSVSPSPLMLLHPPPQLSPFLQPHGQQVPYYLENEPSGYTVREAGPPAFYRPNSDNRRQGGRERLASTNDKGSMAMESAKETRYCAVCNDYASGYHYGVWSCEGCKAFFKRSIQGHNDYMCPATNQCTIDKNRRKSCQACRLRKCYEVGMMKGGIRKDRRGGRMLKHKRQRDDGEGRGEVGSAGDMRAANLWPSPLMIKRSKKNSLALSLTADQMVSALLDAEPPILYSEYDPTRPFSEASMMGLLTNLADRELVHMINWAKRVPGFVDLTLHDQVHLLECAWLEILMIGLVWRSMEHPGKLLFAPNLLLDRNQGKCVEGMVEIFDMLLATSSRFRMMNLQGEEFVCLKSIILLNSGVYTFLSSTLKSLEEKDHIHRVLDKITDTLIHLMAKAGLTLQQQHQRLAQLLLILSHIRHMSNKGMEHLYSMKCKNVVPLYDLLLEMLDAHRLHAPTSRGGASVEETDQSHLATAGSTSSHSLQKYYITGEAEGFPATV
# Method in brief: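 Luciferase signal from VM7Luc4E2 ERE-reporter cells, co-dosed with test compound and 0.1 nM final 17beta-estradiol for 22 h, read with ONE-Glo.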
# [5] = qHTS assay to identify small molecule HDAC inhibitors (AID 1259364);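 note: wild-type HCT-116 cells with endogenous class I/II HDAC activity; top concentration of the series differs between compounds; nearly all actives have a fitted effect of over 45% in size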
# Method in brief: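 HCT-116 wt cells, 1,500/well, overnight attach. Compounds (DMSO) 2 h, 37 °C. HDAC-Glo I/II, 30 min RT. Luminescence.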
# [6] = qHTS assay to identify small molecule HDAC inhibitors - cell viability counter screen (AID 1259365); note: series mostly up to about 92 µM; nearly all actives have a fitted effect of over 50% in size
# Method in brief: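 Counter screen in wild-type HCT-116 cells: compounds dissolved in DMSO are pin-transferred onto overnight-plated cells and left 2hr at 37C. ATP-based CellTiter-Glo luminescence then measures viable cells.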
# [7] = qHTS assay to identify small molecule agonists of the sonic hedgehog signaling (Shh) pathway - cell viability counter screen (AID 1259366); note: nearly all actives have a fitted effect of over 50% in size; note: potency is the fitted concentration of half-maximal effect
# Method in brief: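 Cells are plated at 2,000 per well and left 4hr at 37C, 5% CO2 before compound addition. After 23hr of treatment, CellTiter-Fluor reagent is added for 1hr at 37C and fluorescence is measured.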
# [8] = qHTS assay to identify small molecule antagonists of the sonic hedgehog signaling (Shh) pathway - cell viability counter screen (AID 1259367); note: nearly all actives have a fitted effect of over 55% in size; note: potency is the fitted concentration of half-maximal effect
# Method in brief: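 Tox21 library chemicals were tested on a Gli1-Luc NIH/3T3 clone (2,000 cells/well) stimulated by conditioned medium; viability was quantified as fluorescence from CellTiter-Fluor reagent added at 23 hr.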
# [9] = qHTS assay to identify small molecule agonists of the sonic hedgehog signaling (Shh) pathway (AID 1259368; calls by dose curve;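 note: NIH/3T3-derived 3T3Gli1-Luc cells carrying a stable Gli1-driven firefly luciferase reporter; series mostly up to about 92 µM; nearly all actives have a fitted effect of over 15% in size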)
# Method in brief: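 Following a 24 hr incubation with DMSO-dissolved compounds at 37 C, 5% CO2, Gli1-Luc NIH/3T3-derived cells received luciferase reagent for 30 min at room temperature prior to luminescence measurement.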
# [10] = qHTS assay to identify small molecule antagonists of the sonic hedgehog signaling (Shh) pathway (AID 1259369; calls by dose curve; note: nearly all actives have a fitted effect of over 45% in size; note: potency is the fitted concentration of half-maximal effect)
# Method in brief: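 Read-out is luminescence from a firefly luciferase gene controlled by the Gli1 response element, in 3T3Gli1-Luc cells pre-incubated 4hr then exposed to compounds and conditioned medium for 24hr.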
# [11] = target: Estrogen receptor beta (Homo sapiens) (UniProt Q92731); test: qHTS assay to identify small molecule agonists of the estrogen receptor beta (ER-beta) signaling pathway (AID 1259377; active = well fitted activation curve with a large enough effect in the signal ratio in the repeat runs, not every such curve was filed as active; the % refers to the signal ratio)
# Chain of Estrogen receptor beta (Homo sapiens) (Q92731 whole entry, looked up, the tested form may be a part): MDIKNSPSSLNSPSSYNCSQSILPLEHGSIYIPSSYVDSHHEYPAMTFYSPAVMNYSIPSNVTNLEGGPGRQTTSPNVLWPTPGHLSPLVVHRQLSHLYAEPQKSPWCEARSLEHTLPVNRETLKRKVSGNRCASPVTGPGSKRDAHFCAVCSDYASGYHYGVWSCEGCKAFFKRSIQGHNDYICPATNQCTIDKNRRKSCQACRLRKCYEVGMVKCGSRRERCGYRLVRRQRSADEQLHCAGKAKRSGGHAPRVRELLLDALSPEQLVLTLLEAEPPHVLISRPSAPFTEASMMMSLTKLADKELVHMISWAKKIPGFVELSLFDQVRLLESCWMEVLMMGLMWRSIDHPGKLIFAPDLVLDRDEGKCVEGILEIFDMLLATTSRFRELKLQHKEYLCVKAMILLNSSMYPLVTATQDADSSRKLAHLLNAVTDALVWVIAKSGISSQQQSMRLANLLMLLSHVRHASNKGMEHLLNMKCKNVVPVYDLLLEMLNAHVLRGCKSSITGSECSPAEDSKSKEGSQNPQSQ
# Method in brief: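 Agonist mode cell assay in GripTite HEK293T cells expressing an ER-beta fusion that drives beta-lactamase from an Upstream Activator Sequence; 16 hr compound exposure at 37C, then 2 h LiveBLAzer B/G FRET substrate at room temperature, fluorescence read-out.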
# [12] = target: Estrogen receptor beta (Homo sapiens) (UniProt Q92731); test: qHTS assay to identify small molecule antagonists of the estrogen receptor beta (ER-beta) signaling pathway (AID 1259378; active = well fitted inhibition curve with a large enough effect in the signal ratio in the repeat runs, not every such curve was filed as active; the % refers to the signal ratio; note: potency is the fitted concentration of half-maximal effect)
# Method in brief: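 ER-beta-UAS-bla HEK293T cells in 2% charcoal-stripped FBS medium treated with compound plus 1nM final 17-beta-estradiol for 16 hr at 37C. Beta-lactamase reporter read by FRET substrate fluorescence after 2 hours at room temperature.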
# [13] = qHTS assay to identify small molecule agonists of the androgen receptor (AR) signaling pathway in the presence of an antagonist - cell viability counter screen (AID 1259379); note: nearly all actives have a fitted effect of over 25% in size; note: potency is the fitted concentration of half-maximal effect
# Method in brief: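 Each compound was tested at 15 concentrations on MDA-kb2 cells in the presence of 3.0uM nilutamide. Viability was measured by CellTiter-Fluor fluorescence after a 16 hr incubation at 37C in a CO2-free atmosphere.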
# [14] = qHTS assay to identify small molecule agonists of the estrogen receptor beta (ER-beta) signaling pathway - cell viability counter screen (AID 1259380); note: nearly all actives have a fitted effect of over 30% in size; note: potency is the fitted concentration of half-maximal effect
# Method in brief: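 Compounds dissolved in DMSO were pin-transferred onto ER-beta-UAS-bla HEK293T cells that had settled 6 hr, and exposure ran 16 hr at 37C. Following the reporter read, CellTiter-Glo luminescence after 30 min at room temperature indicated cytotoxicity.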
# [15] = qHTS assay to identify small molecule antagonists of the estrogen receptor beta (ER-beta) signaling pathway - cell viability counter screen (AID 1259382); note: nearly all actives have a fitted effect of over 55% in size; note: potency is the fitted concentration of half-maximal effect
# Method in brief: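 CellTiter-Glo ATP luminescence measured after the LiveBLAzer read in the same wells; ER-beta-UAS-bla HEK293T cells, 16 hr compound treatment with 1nM 17-beta-estradiol agonist at 37C, 5% CO2.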
# [16] = qHTS assay to identify small molecule agonists or antagonists of the thyroid stimulating hormone receptor (TSHR) signaling pathway - wild type cell line counter screen (AID 1259384; calls by dose curve)
# Method in brief: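 Wild-type Hek293 cells, 800/well, 18 h at 37C, then compound with Ro20-1724 for 30 min RT. cAMP by HTRF (cAMP-d2/anti-cAMP cryptate), 1 h RT, fluorescence read. 15 concentrations, triplicates.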
# [17] = target: Estrogen receptor (Homo sapiens) (UniProt P03372); test: qHTS assay to identify small molecule agonists of the estrogen receptor alpha (ER-alpha) signaling pathway in the presence of an antagonist (AID 1259383; calls by dose curve; note: top concentration of the series differs between compounds; nearly all actives have a fitted effect of over 15% in size)
# Method in brief: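 Luminescent ERE-luciferase reporter, VM7Luc4E2 cells (endogenous ER-alpha); 10.0nM ICI-182,780 final; 15-point compound titration; 22hr at 37C; ONE-Glo, 30min RT.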
# [18] = qHTS assay to identify small molecule phospholipidosis (PLD) inducers (AID 1259344; active = well fitted curve in the direction sought with a large enough effect; an effect the other way counts as inactive or inconclusive)
# Method in brief: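 Image-based: LipidTOX Red pit count/intensity per well and per cell; HepG2, 24 h compound at 37 C, PFA fixation, Hoechst counterstain.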
# [19] = target: Androgen receptor (Homo sapiens) (UniProt P10275); test: qHTS assay to identify small molecule antagonists of the androgen receptor (AR) signaling pathway using the MDA cell line in the presence of 0.5 nM R1881 (AID 1259243); note: nearly all actives have a fitted effect of over 50% in size
# Chain of Androgen receptor (Homo sapiens) (P10275 whole entry, looked up): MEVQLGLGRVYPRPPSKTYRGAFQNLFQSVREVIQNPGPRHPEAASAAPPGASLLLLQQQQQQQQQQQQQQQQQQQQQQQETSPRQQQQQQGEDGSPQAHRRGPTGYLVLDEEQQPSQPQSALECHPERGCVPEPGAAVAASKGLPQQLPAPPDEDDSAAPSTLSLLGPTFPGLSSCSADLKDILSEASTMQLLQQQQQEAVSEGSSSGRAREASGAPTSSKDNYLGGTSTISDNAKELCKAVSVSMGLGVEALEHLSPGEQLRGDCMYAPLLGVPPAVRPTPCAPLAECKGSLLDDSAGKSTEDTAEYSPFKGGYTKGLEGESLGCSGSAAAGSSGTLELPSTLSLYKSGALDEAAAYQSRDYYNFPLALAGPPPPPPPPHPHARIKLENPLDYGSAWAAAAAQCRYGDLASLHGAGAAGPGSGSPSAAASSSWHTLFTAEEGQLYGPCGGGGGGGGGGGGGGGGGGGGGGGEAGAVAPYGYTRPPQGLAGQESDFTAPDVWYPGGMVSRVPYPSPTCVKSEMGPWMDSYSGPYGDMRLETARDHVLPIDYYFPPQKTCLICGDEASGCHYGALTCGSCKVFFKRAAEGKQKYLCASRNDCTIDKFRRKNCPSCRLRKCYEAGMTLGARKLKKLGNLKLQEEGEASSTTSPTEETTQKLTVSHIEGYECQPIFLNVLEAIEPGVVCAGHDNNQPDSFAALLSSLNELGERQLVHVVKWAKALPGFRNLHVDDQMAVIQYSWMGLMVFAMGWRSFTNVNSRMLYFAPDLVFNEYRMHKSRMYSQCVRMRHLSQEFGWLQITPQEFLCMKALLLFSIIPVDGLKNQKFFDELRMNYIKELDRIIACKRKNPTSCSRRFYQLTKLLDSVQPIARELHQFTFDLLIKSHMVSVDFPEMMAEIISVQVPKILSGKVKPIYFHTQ
# Method in brief: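 Luminescence from an AR/GR-responsive MMTV-luciferase construct in MDA-kb2 breast carcinoma cells, read 30 min after ONE-Glo, following 16 hr co-treatment with compounds and 0.5 nM R1881.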
# [20] = target: Androgen receptor (Homo sapiens) (UniProt P10275); test: qHTS assay to identify small molecule agonists of the androgen receptor (AR) signaling pathway in the presence of an antagonist (AID 1259381; calls by dose curve; note: nearly all actives have a fitted effect of over 15% in size)
# Method in brief: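 Plated MDA-kb2 cells (3,000/well) were pre-incubated 5hr, given nilutamide (3.0uM final) or buffer, then dosed with compounds in DMSO at 15 concentrations. Luciferase activity was quantified by luminescence after 16hr at 37C.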
SMILES,Potency [1],Potency [2],Potency [3],Potency [4],Potency [5],outcome [6],Potency [7],Potency [8],outcome [9],Potency [10],Potency [11],Potency [12],Potency [13],Potency [14],Potency [15],outcome [16],Potency [17],outcome [18],outcome [19],Potency [20]
C=C(C)C(=O)OCCCCCCCCCCCC,inactive,inactive,inactive,inactive,inactive,inactive,inactive,inactive,inactive,inactive,inactive,inactive,inactive,inactive,inactive,inactive,,,,
O=[N+]([O-])c1cccc(Cl)c1,inactive,inactive,inactive,inactive,inactive,inactive,inactive,inactive,inactive,inactive,inactive,inactive,inactive,inactive,inactive,inactive,,,,
CCc1ccccc1O,inactive,inactive,inactive,19.2 µM (active) and inactive,inactive,inactive,inactive,inactive,inactive,inactive,inactive,inactive,inactive,inactive,inactive,inactive,,,,
CC(C)(C)C1CCC(O)CC1 (configuration not stated),inactive,inactive,inactive,inactive,inactive,inactive,inactive,inactive,inactive,inactive,inactive,inactive,inactive,inactive,inactive,inactive,,,,
CCCCCCCCC,inactive,inactive,inactive,inactive,inactive,inactive,inactive,,inactive,inactive,inactive,inactive,inactive,inactive,inactive,inactive,inactive,,,
C=C(C)C(=O)OCCC[Si](OC)(OC)OC,inactive,inactive,inactive,inactive,inactive,inactive,inactive,,inactive,inactive,inactive,inactive,,inactive,inactive,inactive,inactive,,,
CC1=CC[C@H]2C[C@@H]1C2(C)C,inactive,inactive,inactive,inactive,inactive,inactive,inactive,,inactive,inactive,inactive,inactive,inactive,inactive,inactive,inactive,,,,
CC(=O)[C@@]1(O)CC[C@H]2[C@@H]3CCC4=CC(=O)CC[C@]4(C)[C@H]3CC[C@@]21C,inactive,inactive,inactive,,inactive,inactive,inactive,inactive,inactive,inactive,inactive,inactive,inactive,inactive,inactive,inactive,,inactive,,
CC1CC(OC(=O)c2ccccc2O)CC(C)(C)C1 (configuration not stated),inactive,inactive,inactive,,inactive,inactive,inactive,60.5 µM (active) and inactive,inactive,27 µM (active) and inactive,,,,inactive,inactive,inactive,,inactive,,
ClC1=C(Cl)C(Cl)(Cl)C(Cl)=C1Cl,inactive,inactive,inactive,inactive,inactive,inactive,inactive,inactive,inactive,inactive,inactive,inactive,,inactive,inactive,inactive,inactive,,,
CCCCCCC(C)(C)S,inactive,inactive,inactive,,inactive,inactive,inactive,inactive,inactive,inactive,inactive,inactive,inactive,inactive,inactive,inactive,,,,
CC1=C(CC(=O)O)c2cc(F)ccc2/C1=C\c1ccc(S(C)=O)cc1 (configuration not stated),inactive,inactive,inactive,,inactive,inactive,inactive,,inactive,inactive,inactive,inactive,inactive,inactive,inactive,inactive,,inactive,,
O=[N+]([O-])c1cc(N(CCO)CCO)ccc1NCCO,inactive,34.4 µM (active),,,,,inactive,inactive,inactive,inactive,inactive,inactive,54.4 µM (active) and 30.6 µM (active),inactive,inactive,,inactive,,inactive,inactive
CC(C)n1c(/C=C/[C@@H](O)C[C@@H](O)CC(=O)O)c(-c2ccc(F)cc2)c2ccccc21,inactive,inactive,inactive,,inactive,inactive,inactive,,inactive,,,,inactive,13.7 µM (active) and 4.73 µM (active),15.4 µM (active),,,inactive,,
Nc1c(S(=O)(=O)O)cc(Br)c2c1C(=O)c1ccccc1C2=O,inactive,,inactive and 24.3 µM (active),inactive,inactive,inactive,inactive and 30.6 µM (active),,inactive,inactive,inactive,inactive,,inactive,inactive,inactive,inactive,,,
C=C(C#N)C(=O)OCC,inactive,inactive,inactive,,inactive,inactive,inactive,,inactive,inactive and 15.4 µM (active),,,inactive,inactive,inactive,inactive,,,,
NC(=O)NNc1ccccc1,inactive,inactive,inactive,,inactive,inactive,inactive,,inactive,inactive,inactive,inactive,inactive,inactive,inactive,inactive,,inactive,,
CN(C)c1cccc(O)c1,inactive and 54.9 µM (active),inactive,inactive,,inactive,inactive,inactive,,inactive,inactive,inactive,inactive,inactive,inactive,inactive,inactive,,,,
C/C=C(C)/C=C/C=C(C)C,inactive,inactive,inactive,,inactive,inactive,inactive,,inactive,27.3 µM (active),inactive,inactive,inactive,inactive,inactive,,,,,
CCCCC(CC)COC(=O)CCCCCCCC(=O)OCC(CC)CCCC (configuration not stated),54.9 µM (active) and inactive,,inactive,,inactive,inactive,inactive,,inactive,15.4 µM (active) and inactive,inactive,12.2 µM (active) and inactive,8.63 µM (active) and inactive,15.4 µM (active),30.6 µM (active) and inactive,inactive,,,,
O=C1N=C(O)CN1/N=C/c1ccc(-c2ccc([N+](=O)[O-])cc2)o1,inactive,,,,inactive,inactive,,,inactive,inactive,,,,inactive,inactive,inactive,,inactive,,
COC(=O)c1ccc(C(=O)OC)cc1,inactive,,inactive,6.19 µM (active) and inactive,,inactive,6.95 µM (active) and inactive,,inactive,982 nM (active) and inactive,inactive,inactive,,6.19 µM (active) and inactive,19.6 µM (active) and inactive,inactive,,,,
Cc1ccc(C(=O)O)o1,inactive,inactive,inactive,,inactive,inactive,inactive,inactive,inactive,inactive,inactive,inactive,inactive,inactive,inactive,inactive,,,,
